ChEMBL document CHEMBL1157539, “Thousands of chemical starting points for antimalarial lead identification” (Nature, 2010)

How the values were obtained:
Type in all cases: functional
Plasmodium falciparum [1] = test: GSK_TCMDC: Inhibition of Plasmodium falciparum 3D7 in whole red blood cells, using parasite LDH activity as an index of growth. Test compounds present at 2uM
Plasmodium falciparum [2] = test: GSK_TCMDC: Inhibition of Plasmodium falciparum Dd2 in whole red blood cells, using parasite LDH activity as an index of growth. Test compounds present at 2uM
HepG2 = test: GSK_TCMDC: Percent inhibition of human HepG2 cell line. Test compounds present at 10uM.

Row | Structure (SMILES) | Inhibition (Plasmodium falciparum [1]) [%] | Inhibition (Plasmodium falciparum [2]) [%] | Inhibition (HepG2) [%]
1 | CC(C)(C)OC(=O)c1c(NC(=O)/C=C/c2ccc(O)c(O)c2)sc2c1CCCC2 | 97 | 77 | 4
2 | Cc1cc(NCc2ccccc2)nc2cc(O)ccc12 | 98 | 80 | 0
3 | COc1cc(N)c(Cl)cc1C(=O)NCC1CCN(c2nc(C)cc(C)n2)CC1 | 96 | 95 | 0
4 | CC(C)Oc1ccccc1-c1csc(C(=O)NCC2CCN(Cc3ccc(C(C)(C)C)cc3)C2)c1.O=C(O)C(F)(F)F (stereo not drawn) | 90 | 45 | 59
5 | O=C(Nc1ccc2ccccc2n1)c1ccccc1-c1ccccc1 | 90 | 83 | 14
6 | O=S(=O)(c1cc(Cl)sc1Cl)N(CCC(O)(C(F)(F)F)C(F)(F)F)Cc1cccc(O)c1 | 98 | 97 | 0
7 | CC1CN(Cc2cccc(-c3ccc(-c4nc5ccccc5[nH]4)cc3)c2)CC(C)O1.O=C(O)C(F)(F)F (stereo not drawn) | 90 | 88 | 37
8 | O=C(/C=C/c1ccc(Cl)c(Cl)c1)NC1CCN(Cc2ccc(O)cc2)C1.O=C(O)C(F)(F)F (stereo not drawn) | 97 | 4 | 15
9 | CN(C)Cc1ccc(-c2ccc(NC(=O)c3ccc4c(=O)n(Cc5ccoc5)cnc4c3)cc2)cc1 | 80 | 16 | 32
10 | O=C(Nc1cccc(F)c1)N(Cc1ccc(-c2cccc(CN3CCNCC3)c2)cc1)C1CCN(Cc2ccccc2)CC1.O=C(O)C(F)(F)F | 97 | 54 | 13
11 | Cc1cc(N2CCOCC2)nc2ccc(NC(=O)c3cccc([N+](=O)[O-])c3)cc12 | 97 | 37 | 0
12 | CC(C)CN(Cc1c(O)ccc2[nH]c(-c3ccc(F)cc3F)nc12)CC(C)C | 98 | 92 | 11
13 | CN(C)CCNc1ncnc2c1[nH]c1ccc(Cl)cc12 | 100 | 8 | 7
14 | Cc1cc(N2CCCC2)nc(Nc2ccc(NC(=O)c3ccc(Br)o3)cc2)n1 | 99 | 57 | 17
15 | O=C(Nc1ccc(OC2CCN(Cc3ccccc3)CC2)c(Cl)c1)c1ccsc1.O=C(O)C(F)(F)F | 87 | 92 | 3
16 | Cc1cnccc1/C=C/c1cccc(OCCN2CCc3ccc(S(C)(=O)=O)cc3CC2)c1 | 93 | 80 | 9
17 | CC(=O)Nc1ccc(C(=O)Nc2cccc(-c3cccc(-c4nc5cc(F)ccc5[nH]4)c3)c2)cn1 | 99 | 98 | 0
18 | COc1ccc(CC(=O)NC(CCN2CCC3(CCc4ccccc43)CC2)c2ccc(Cl)c(Cl)c2)cc1 (stereo not drawn) | 90 | 75 | 28
19 | Cc1cc(NC2CCN(CC3CCCCC3)CC2)nc(Nc2ccccc2Cl)n1 | 100 | 31 | 28
20 | CN1CCN(CCCN(Cc2ccc(-c3cccc(CNC4CCCC4)c3)cc2)C(=O)Nc2ccccc2)CC1.O=C(O)C(F)(F)F | 92 | 76 | 28
21 | CC(C)n1cc(CN2CCCC(C(=O)Nc3cccc(-c4cc5ccccc5[nH]4)c3)C2)cn1 (stereo not drawn) | 96 | 65 | 34

Row | Structure (SMILES) | Inhibition (Plasmodium falciparum [1]) [%] | Inhibition (Plasmodium falciparum [2]) [%] | Inhibition (HepG2) [%]
22 | CCCCCn1c(Sc2ccc(C#N)c([N+](=O)[O-])c2)nnc1-c1cccs1 | 91 | 38 | 19
23 | CC(=O)Nc1cccc(C(=O)Nc2cccc(-c3ccc(-c4nc5cccc(C)c5[nH]4)cc3)c2)c1 | 95 | 12 | 29
24 | Nc1cc(-c2cc3c(OCc4ccccc4)cccc3[nH]2)ccn1 | 85 | 15 | 23
25 | CC(C)(C)c1ccc(CN2CCC(NC(=O)c3ccc(-c4cccc(Cl)c4)s3)CC2)cc1.O=C(O)C(F)(F)F | 99 | 47 | 36
26 | O=C(NCCCCN1CCC(c2ccc(C(F)(F)F)cc2C(F)(F)F)CC1)c1ccc(NC(=O)c2ccc(Cl)cc2)cc1 | 99 | 59 | 4
27 | Cc1cc(-c2c[nH]c3ncc(-c4cccc5ncccc45)cc23)ccc1C(=O)O.O=C(O)C(F)(F)F | 99 | 77 | 31
28 | Nc1cc(-c2cccc(Cl)c2)nn1-c1ccnc2cc(Cl)ccc12 | 99 | 33 | 0
29 | Nc1cc(-c2ccc3c(N)nccc3c2)ccc1Cl | 91 | 4 | 1
30 | O=S(=O)(Nc1cccc(CCN2CCC(N3CCCCC3)CC2)c1)c1ccc(Oc2ccccc2)nc1 | 99 | 0 | 8
31 | O=C(Nc1cccc(CN2CCN(C(=O)c3cccc(F)c3)CC2)c1)c1ccco1.O=C(O)C(F)(F)F | 88 | 55 | 7
32 | COc1cc2nc(NCc3ccccc3)nc(NCc3ccccc3)c2cc1OC | 100 | 100 | 66
33 | CN1CCN(Cc2ccc(-c3ccc4ncnc(Nc5ccc(OCc6ccccc6)cc5)c4c3)o2)CC1 | 97 | 90 | 9
34 | O=C(c1ccc(-c2ccc(-c3nc4cc(C(F)(F)F)ccc4[nH]3)s2)cc1)N1CCCCC1CN1CCC(O)C1 (stereo not drawn) | 92 | 80 | 90
35 | Cc1ccc2nc(-c3ccc(C(=O)NC4CCN(Cc5ccccc5)CC4)s3)[nH]c2c1 | 97 | 83 | 13
36 | COc1ccc(CNC2CCN(C)CC2)cc1-c1ccc(S(=O)(=O)NCCc2ccccn2)cc1.O=C(O)C(F)(F)F | 93 | 17 | 13
37 | N=C(Nc1cccc(Cc2ccccc2)n1)Nc1ncccn1 | 90 | 34 | 51
38 | N#Cc1ccc(-c2ccc(C(=O)NCCCCN3CCC(c4ccc5c(c4OCc4ccccn4)CCCC5)CC3)cc2)cc1 | 96 | 39 | 37
39 | Br.Oc1ccc(CCNCCCCCCNCCCc2ccc(Cl)cc2)cc1O | 87 | 3 | 13
40 | COCc1cccc(-c2cc(-c3ccc(S(C)(=O)=O)cc3)cnc2N)c1 | 98 | 88 | 10
41 | CCCOc1ccc(CCNCCCCNCCc2ccc(OCCC)c3ccccc23)c2ccccc12.CS(=O)(=O)O | 93 | 52 | 100
42 | CS(=O)(=O)c1cc2c(Nc3ccc(N4CCOCC4)cc3)c(C(N)=O)cnc2cc1Br.Cl | 100 | 89 | 0

Row | Structure (SMILES) | Inhibition (Plasmodium falciparum [1]) [%] | Inhibition (Plasmodium falciparum [2]) [%] | Inhibition (HepG2) [%]
43 | COc1cc(CNC[C@@H](O)[C@H](Cc2ccccc2)NC(=O)c2cc(C3CCCC3)cc(N3CCCC3=O)c2)cc(OC)c1.Cl | 97 | 76 | 16
44 | Cc1cc(N[C@@H](Cc2ccccc2)C(=O)NCCc2ccccc2)nc(NCCc2ccc(F)cc2)n1.O=C(O)C(F)(F)F | 99 | 89 | 9
45 | CN(C)CCNC(=O)N1CCCN(c2ncnc3cc(-c4ccccc4)sc23)CC1.O=C(O)C(F)(F)F | 96 | 37 | 5
46 | c1cc2[nH]c(CCCc3nc4cc(C5=N[C@H]6CCCC[C@H]6N5)ccc4[nH]3)nc2cc1C1=N[C@@H]2CCCC[C@@H]2N1 | 85 | 84 | 10
47 | COc1ccc(-c2ccnc(-c3cccc(-c4ccccn4)n3)c2)cc1 | 97 | 84 | 44
48 | O=C(Nc1ccc(OC2CCN(Cc3ccc(F)cc3)CC2)c(Cl)c1)c1ccccc1.O=C(O)C(F)(F)F | 90 | 89 | 16
49 | CCCCCCC(C)c1cc(O)c2c(c1)OC(=O)CC2(CC)c1ccccn1.Cl (stereo not drawn) | 100 | 0 | 15
50 | Cc1cc(N2CCC(NS(=O)(=O)c3ccccc3)CC2)nc(Nc2cccc(C#N)c2)n1.O=C(O)C(F)(F)F | 93 | 29 | 52
51 | Cc1cc(N2CCC(C)CC2)nc2cc(O)ccc12 | 89 | 41 | 31
52 | Cc1cccc(-n2nc(C)c3c2NC(=O)CC3C(=O)c2ccc(Cl)s2)c1 (stereo not drawn) | 92 | 85 | 13
53 | CC(C)(C)C(C)(C)Cc1ccc(O)c(CN2CCN(c3ccccc3)CC2)c1 | 99 | 98 | 6
54 | CC(C)n1ncc2c(C(=O)N3CCCc4ccccc43)cc(-c3ccccc3)nc21 | 100 | 82 | 5
55 | CS(=O)(=O)c1ccc(CCNCc2ccc(-c3ccc(CN(C(=O)C4CC(=O)c5ccccc54)C4CCN(Cc5ccccc5)CC4)cc3)nc2)cc1.O=C(O)C(F)(F)F (stereo not drawn) | 100 | 49 | 9
56 | COc1cc(C(=O)NC2CC(C)(C)NC(C)(C)C2)ccc1-c1cc2cc(Cl)c(Cl)cc2[nH]1.O=C(O)C(F)(F)F | 99 | 31 | 41
57 | CCN(CC)CCNC(=O)c1ccc(NC(=O)c2ccc(-c3cc(NC(=O)CC4CCCC4)ccc3C)cc2)cc1 | 99 | 95 | 12
58 | Cc1cc(=NN=Cc2ccccc2)c2cc(C(F)(F)F)ccc2[nH]1 | 100 | 97 | 30
59 | Fc1ccc2[nH]c(-c3cccc(-c4ccc(CN5CCCCC5)cc4)c3)nc2c1.O=C(O)C(F)(F)F | 99 | 97 | 46
60 | Nc1c(Cl)cc(C(O)CNCCCCCOCCc2ccc3ccccc3n2)cc1Cl.O=C(O)/C=C/C(=O)O (stereo not drawn) | 98 | 97 | 9
61 | Cl.O=C(O[C@H]1CN[C@H](C#Cc2cc3ncnc(Nc4ccc5c(ccn5S(=O)(=O)c5cccs5)c4)c3s2)C1)N1CCOCC1 | 85 | 48 | 0
